Results filed as inconclusive are left out. The source made the active and inactive calls. Unless noted, calls follow the shape of the dose curve; as a rule, active = well fitted curve in the direction sought with a large enough effect in the repeat runs; inconclusive = weak or mixed curves; inactive = no such curve, though single readings can be large; an effect the other way counts as inactive or inconclusive.
Experiments:
[1] = Human pregnane X receptor (PXR) small molecule agonists, qHTS cell viability counter screen (AID 1346977); also: nearly all actives have a fitted effect of over 50% in size; also: potency is read from the fitted curve at half-maximal effect
Summary of the method: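 Readout is CellTiter-Fluor fluorescence from PXR-Luc HepG2 cells. Plated cells rested 5hr, then were treated with compounds for 24hr at 37C and 5% CO2, with reagent present during the last hour.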

[2] = Caspase-3/7 induction in HepG2 cells by small molecules, qHTS assay (AID 1346978); also: nearly all actives have a fitted effect of over 15% in size
Summary of the method: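 Wild-type HepG2 cells, 2,000/well, settled 5 hr at 37 C and 5% CO2, then compound-treated for 17 hr; caspase-3/7 activity read by luminescent Caspase-Glo 3/7 after 30 min at room temperature.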

[3] = Caspase-3/7 induction in CHO-K1 cells by small molecules, qHTS cell viability counter screen (AID 1346979); also: nearly all actives have a fitted effect of over 35% in size; also: potency is read from the fitted curve at half-maximal effect
Summary of the method: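 To flag cytotoxic compounds, treated CHO-K1 wild-type cells were given CellTiter-Fluor at 16hr and read fluorescently after 1hr at 37C; the caspase-3/7 luminescence was measured in these same wells.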

[4] = Caspase-3/7 induction in CHO-K1 cells by small molecules, qHTS assay (AID 1346980); also: nearly all actives have a fitted effect of over 15% in size
Summary of the method: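 Wild-type CHO-K1 cells exposed to compounds for 17hr at 37 C, 5% CO2. Caspase-3/7 activity then measured by Caspase-Glo 3/7 luminescence after 30min at room temperature.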

[5] = Caspase-3/7 induction in HepG2 cells by small molecules, qHTS cell viability counter screen (AID 1346981); also: nearly all actives have a fitted effect of over 30% in size; also: potency is read from the fitted curve at half-maximal effect; as to activity change, negative = cytotoxicity: series mostly up to about 92 µM
Summary of the method: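 Fluorescence read-out of live-cell protease activity (CellTiter-Fluor) after 1 hr with reagent. This was measured in the same wells as the caspase-3/7 luminescence, on HepG2 cells exposed to DMSO-dissolved compounds for 16 hr at 37 C.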

[6] = target: Nuclear receptor subfamily 1 group I member 2 (Homo sapiens) (UniProt O75469); experiment: Human pregnane X receptor (PXR) small molecule agonists, qHTS assay (AID 1346982); also: nearly all actives have a fitted effect of over 35% in size; also: potency is read from the fitted curve at half-maximal effect
Summary of the method: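 HepG2 PXR-Luc reporter line, 5% charcoal-stripped FBS; 5 hr pre-incubation, compound (DMSO) 24 hr at 37 C/5% CO2; ONE-Glo 30 min RT; luminescence read-out.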

[7] = target: Acetylcholinesterase (Homo sapiens) (UniProt P22303); experiment: Acetylcholinesterase (AChE) small molecule antagonists: colormetric cell-based qHTS assay (AID 1347395; calls by dose curve; also: nearly all actives have a fitted effect of over 30% in size)
Summary of the method: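 Neuroblastoma line SH-SY5Y supplied the enzyme; cells were preincubated with compound for 30 min at 37 C and 5% CO2. Acetylthiocholine with DTNB was then added for 90 min at 37 C, and thiocholine was measured by colour.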

[8] = target: Acetylcholinesterase (Homo sapiens) (UniProt P22303); experiment: Acetylcholinesterase (AChE) small molecule antagonists: enzyme-based qHTS assay (AID 1347397; calls by dose curve; also: nearly all actives have a fitted effect of over 55% in size); conditions: Potency: AChE enzyme activity inhibition
Summary of the method: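 In this quantitative HTS, compounds from the Tox21 10K collection were preincubated 30 min at ambient temperature with recombinant human AChE dispensed at 50 mU/mL. Hydrolysis of acetylthiocholine was then followed for 10 min by DTNB colour development.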

[9] = target: Acetylcholinesterase (Homo sapiens) (UniProt P22303); experiment: Acetylcholinesterase (AChE) small molecule antagonists: enzyme-based qHTS assay with human liver microsomes (AID 1347399; calls by dose curve; also: nearly all actives have a fitted effect of over 60% in size); conditions: Potency: qHTS inhibition
Summary of the method: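 Recombinant human AChE (50 mU/mL in the enzyme mix) and human liver microsomes (0.25 mg/mL final) were preincubated with compound and NADPH (0.25 mg/mL final) for 30 min at 37 C. Acetylthiocholine/DTNB was then added; thiocholine was read colorimetrically after 10 min at room temperature.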

[10] = target: Cytochrome P450 2D6 (Homo sapiens) (UniProt P10635); experiment: Cytochrome P450 Family 2 Subfamily D Member 6 (CYP2D6) small molecule antagonists: luciferase reporter qHTS assay (AID 1671196); also: series mostly up to about 120 µM; nearly all actives have a fitted effect of over 50% in size
Summary of the method: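 Luminogenic proluciferin substrate, CYP2D6 enzyme; 10 min RT preincubation with compound, NADPH regeneration system added, 1 h RT. Stop/detection reagent, 20 min RT, luminescence read (RLU). Signal proportional to CYP activity.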

[11] = target: Cytochrome P450 2C19 (Homo sapiens) (UniProt P33261); experiment: Cytochrome P450 Family 2 Subfamily C Member 19 (CYP2C19) small molecule antagonists: luciferase reporter qHTS assay (AID 1671197); also: nearly all actives have a fitted effect of over 65% in size; also: potency is read from the fitted curve at half-maximal effect; as to activity change, negative = inhibition: series mostly up to about 120 µM
Summary of the method: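 CYP2C19 P450-Glo, 1536-well qHTS. Cpd + enzyme/proluciferin substrate 10 min RT; + NADPH regen, 37C 1 h; stop with luciferin detection reagent, 20 min RT, luminescence (RLU). Pos ctrl ketoconazole.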

[12] = target: Cytochrome P450 2C9 (Homo sapiens) (UniProt P11712); experiment: Cytochrome P450 Family 2 Subfamily C Member 9 (CYP2C9) small molecule antagonists: luciferase reporter qHTS assay (AID 1671198); also: nearly all actives have a fitted effect of over 50% in size; also: potency is read from the fitted curve at half-maximal effect; as to activity change, negative = inhibition: series mostly up to about 120 µM
Summary of the method: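 P450-Glo proluciferin substrate with CYP2C9 enzyme; 10 min RT preincubation, then NADPH regeneration 1 h at 37C; luciferin detection reagent 20 min RT, luminescence in relative luminescence units.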

[13] = target: Voltage-gated inwardly rectifying potassium channel KCNH2 (Homo sapiens) (UniProt Q12809); experiment: Human Ether-a-go-go-Related Gene (hERG) channel small molecule antagonists: fluorescence cell-based qHTS assay (AID 1671200);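 also: hERG-expressing U2OS cells given a thallium stimulus after FluxOR II dye loading; series mostly up to about 77 µM; nearly all actives have a fitted effect of over 50% in size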
Summary of the method: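 Measured: Tl+ flux via fluorescence (480/540 nm) in hERG-expressing U2OS cells after 1 h dye loading at room temperature.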

[14] = target: Acetylcholinesterase (Homo sapiens) (UniProt P22303); experiment: Acetylcholinesterase (AChE) small molecule antagonists: fluorescence cell-based qHTS assay (AID 1347398; calls by dose curve; also: nearly all actives have a fitted effect of over 50% in size); conditions: Potency: AChE activity
Summary of the method: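 Cells (SH-SY5Y) attached overnight, were dosed with compound or DMSO vehicle for 30 min at 37 C, and then incubated 40 min at room temperature with acetylthiocholine and Thiolite Green; green fluorescence indexed AChE activity.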

[15] = target: Cytochrome P450 3A4 (Homo sapiens) (UniProt P08684); experiment: Cytochrome P450 Family 3 Subfamily A Member 4 (CYP3A4) small molecule antagonists: luciferase reporter qHTS assay (AID 1671201); also: nearly all actives have a fitted effect of over 50% in size; also: potency is read from the fitted curve at half-maximal effect; as to activity change, negative = inhibition: series mostly up to about 120 µM
Summary of the method: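 Setup: enzyme-substrate mix, compound pin transfer, 10 min RT. Reaction: NADPH regeneration solution, 1 h RT. Readout: detection reagent stops turnover, luminescence measured after 20 min, expressed in relative luminescence units.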

[16] = target: Cytochrome P450 1A2 (Homo sapiens) (UniProt P05177); experiment: Cytochrome P450 Family 1 Subfamily A Member 2 (CYP1A2) small molecule antagonists: luciferase reporter qHTS assay (AID 1671199); also: nearly all actives have a fitted effect of over 50% in size; also: potency is read from the fitted curve at half-maximal effect; as to activity change, negative = inhibition: series mostly up to about 120 µM
Summary of the method: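 Luminescence readout (relative luminescence units) after luciferin detection reagent, 20 min RT. Preceded by 1 h room-temperature CYP1A2 reaction with NADPH regeneration solution following 10 min compound preincubation with enzyme and proluciferin substrate. Furafylline positive control.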
% is scaled to controls: 0 for no effect and ±100 for the full control effect.

Chain of Nuclear receptor subfamily 1 group I member 2 (Homo sapiens) (O75469 whole entry, looked up): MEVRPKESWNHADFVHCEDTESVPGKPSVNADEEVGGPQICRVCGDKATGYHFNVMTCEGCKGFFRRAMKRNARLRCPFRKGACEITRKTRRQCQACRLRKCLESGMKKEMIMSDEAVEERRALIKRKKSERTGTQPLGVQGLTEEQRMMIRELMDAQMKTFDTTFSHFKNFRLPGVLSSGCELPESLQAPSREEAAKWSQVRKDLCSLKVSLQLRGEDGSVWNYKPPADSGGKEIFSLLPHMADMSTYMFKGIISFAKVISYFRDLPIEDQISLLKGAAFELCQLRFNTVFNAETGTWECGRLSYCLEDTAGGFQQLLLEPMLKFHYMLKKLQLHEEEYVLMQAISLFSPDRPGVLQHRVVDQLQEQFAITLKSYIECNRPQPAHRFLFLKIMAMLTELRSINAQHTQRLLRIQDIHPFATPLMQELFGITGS
Chain of Cytochrome P450 1A2 (Homo sapiens) (P05177 whole entry, looked up): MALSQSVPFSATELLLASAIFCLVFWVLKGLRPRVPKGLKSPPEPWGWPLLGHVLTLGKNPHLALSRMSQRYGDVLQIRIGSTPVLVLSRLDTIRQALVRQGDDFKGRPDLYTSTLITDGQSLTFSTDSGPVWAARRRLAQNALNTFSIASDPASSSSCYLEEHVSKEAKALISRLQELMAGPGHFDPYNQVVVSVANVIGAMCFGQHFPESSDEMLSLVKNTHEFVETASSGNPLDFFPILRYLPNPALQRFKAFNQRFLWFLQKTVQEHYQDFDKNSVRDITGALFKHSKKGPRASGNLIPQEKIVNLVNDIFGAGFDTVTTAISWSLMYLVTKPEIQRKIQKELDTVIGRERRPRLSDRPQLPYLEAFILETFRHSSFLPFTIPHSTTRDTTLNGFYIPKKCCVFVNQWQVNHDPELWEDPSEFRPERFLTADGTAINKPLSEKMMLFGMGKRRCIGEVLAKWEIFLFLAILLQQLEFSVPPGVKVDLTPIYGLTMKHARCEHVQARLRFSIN
Chain of Cytochrome P450 2C19 (Homo sapiens) (P33261 whole entry, looked up): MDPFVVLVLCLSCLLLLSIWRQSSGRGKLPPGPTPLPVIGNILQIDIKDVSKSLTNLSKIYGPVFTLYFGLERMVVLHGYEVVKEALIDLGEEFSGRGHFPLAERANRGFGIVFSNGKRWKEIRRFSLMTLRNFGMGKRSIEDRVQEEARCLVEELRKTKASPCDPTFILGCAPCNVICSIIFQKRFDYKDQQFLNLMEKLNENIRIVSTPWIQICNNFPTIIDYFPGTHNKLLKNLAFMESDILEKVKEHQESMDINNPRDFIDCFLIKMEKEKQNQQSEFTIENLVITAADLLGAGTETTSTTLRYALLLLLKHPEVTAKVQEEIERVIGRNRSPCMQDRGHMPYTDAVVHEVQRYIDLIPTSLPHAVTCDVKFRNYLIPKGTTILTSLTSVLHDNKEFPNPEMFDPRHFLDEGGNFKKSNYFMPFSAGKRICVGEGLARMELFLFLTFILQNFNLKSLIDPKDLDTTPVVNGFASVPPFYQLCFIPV
Chain of Acetylcholinesterase (Homo sapiens) (P22303 whole entry, looked up): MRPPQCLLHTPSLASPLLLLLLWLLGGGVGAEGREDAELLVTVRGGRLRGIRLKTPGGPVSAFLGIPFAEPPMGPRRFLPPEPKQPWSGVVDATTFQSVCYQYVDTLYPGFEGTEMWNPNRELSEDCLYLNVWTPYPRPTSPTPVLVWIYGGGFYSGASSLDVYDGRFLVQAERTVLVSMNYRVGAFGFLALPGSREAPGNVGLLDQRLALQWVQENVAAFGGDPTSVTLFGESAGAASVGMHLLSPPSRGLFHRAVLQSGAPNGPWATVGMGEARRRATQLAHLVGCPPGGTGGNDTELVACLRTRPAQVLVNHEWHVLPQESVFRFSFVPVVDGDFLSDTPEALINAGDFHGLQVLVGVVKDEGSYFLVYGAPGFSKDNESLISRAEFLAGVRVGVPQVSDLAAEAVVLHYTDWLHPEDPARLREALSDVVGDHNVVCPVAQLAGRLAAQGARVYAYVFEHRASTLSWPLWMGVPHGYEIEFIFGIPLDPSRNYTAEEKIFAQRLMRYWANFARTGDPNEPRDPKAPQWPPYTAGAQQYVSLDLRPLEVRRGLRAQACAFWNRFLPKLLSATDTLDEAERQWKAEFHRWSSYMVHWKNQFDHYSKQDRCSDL
Chain of Cytochrome P450 2D6 (Homo sapiens) (P10635 whole entry, looked up): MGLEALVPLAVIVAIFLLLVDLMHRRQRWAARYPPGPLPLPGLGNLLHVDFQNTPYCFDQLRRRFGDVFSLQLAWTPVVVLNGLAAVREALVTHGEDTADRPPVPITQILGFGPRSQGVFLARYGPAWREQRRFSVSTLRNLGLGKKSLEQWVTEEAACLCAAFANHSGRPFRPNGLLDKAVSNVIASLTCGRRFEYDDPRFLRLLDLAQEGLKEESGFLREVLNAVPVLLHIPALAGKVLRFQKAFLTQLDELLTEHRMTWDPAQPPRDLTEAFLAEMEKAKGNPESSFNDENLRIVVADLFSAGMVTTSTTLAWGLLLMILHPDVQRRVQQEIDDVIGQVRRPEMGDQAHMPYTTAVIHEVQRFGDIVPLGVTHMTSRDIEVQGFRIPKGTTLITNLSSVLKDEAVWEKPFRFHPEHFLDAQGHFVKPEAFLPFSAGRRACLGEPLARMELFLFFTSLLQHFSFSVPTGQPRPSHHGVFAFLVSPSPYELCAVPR
Chain of Cytochrome P450 2C9 (Homo sapiens) (P11712 whole entry, looked up): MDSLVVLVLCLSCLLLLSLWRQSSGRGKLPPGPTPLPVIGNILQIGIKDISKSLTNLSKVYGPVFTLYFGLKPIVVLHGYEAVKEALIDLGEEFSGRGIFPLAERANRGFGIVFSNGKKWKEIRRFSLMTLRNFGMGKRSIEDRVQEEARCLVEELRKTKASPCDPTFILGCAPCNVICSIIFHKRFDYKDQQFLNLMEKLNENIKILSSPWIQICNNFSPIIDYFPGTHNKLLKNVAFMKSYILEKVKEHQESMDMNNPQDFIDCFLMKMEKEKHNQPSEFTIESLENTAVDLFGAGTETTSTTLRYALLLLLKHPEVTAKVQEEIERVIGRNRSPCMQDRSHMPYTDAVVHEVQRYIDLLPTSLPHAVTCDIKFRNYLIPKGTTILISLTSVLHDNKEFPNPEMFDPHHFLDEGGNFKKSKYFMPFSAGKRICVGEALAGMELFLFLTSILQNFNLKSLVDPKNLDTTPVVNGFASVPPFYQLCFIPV
Chain of Voltage-gated inwardly rectifying potassium channel KCNH2 (Homo sapiens) (Q12809 whole entry, looked up): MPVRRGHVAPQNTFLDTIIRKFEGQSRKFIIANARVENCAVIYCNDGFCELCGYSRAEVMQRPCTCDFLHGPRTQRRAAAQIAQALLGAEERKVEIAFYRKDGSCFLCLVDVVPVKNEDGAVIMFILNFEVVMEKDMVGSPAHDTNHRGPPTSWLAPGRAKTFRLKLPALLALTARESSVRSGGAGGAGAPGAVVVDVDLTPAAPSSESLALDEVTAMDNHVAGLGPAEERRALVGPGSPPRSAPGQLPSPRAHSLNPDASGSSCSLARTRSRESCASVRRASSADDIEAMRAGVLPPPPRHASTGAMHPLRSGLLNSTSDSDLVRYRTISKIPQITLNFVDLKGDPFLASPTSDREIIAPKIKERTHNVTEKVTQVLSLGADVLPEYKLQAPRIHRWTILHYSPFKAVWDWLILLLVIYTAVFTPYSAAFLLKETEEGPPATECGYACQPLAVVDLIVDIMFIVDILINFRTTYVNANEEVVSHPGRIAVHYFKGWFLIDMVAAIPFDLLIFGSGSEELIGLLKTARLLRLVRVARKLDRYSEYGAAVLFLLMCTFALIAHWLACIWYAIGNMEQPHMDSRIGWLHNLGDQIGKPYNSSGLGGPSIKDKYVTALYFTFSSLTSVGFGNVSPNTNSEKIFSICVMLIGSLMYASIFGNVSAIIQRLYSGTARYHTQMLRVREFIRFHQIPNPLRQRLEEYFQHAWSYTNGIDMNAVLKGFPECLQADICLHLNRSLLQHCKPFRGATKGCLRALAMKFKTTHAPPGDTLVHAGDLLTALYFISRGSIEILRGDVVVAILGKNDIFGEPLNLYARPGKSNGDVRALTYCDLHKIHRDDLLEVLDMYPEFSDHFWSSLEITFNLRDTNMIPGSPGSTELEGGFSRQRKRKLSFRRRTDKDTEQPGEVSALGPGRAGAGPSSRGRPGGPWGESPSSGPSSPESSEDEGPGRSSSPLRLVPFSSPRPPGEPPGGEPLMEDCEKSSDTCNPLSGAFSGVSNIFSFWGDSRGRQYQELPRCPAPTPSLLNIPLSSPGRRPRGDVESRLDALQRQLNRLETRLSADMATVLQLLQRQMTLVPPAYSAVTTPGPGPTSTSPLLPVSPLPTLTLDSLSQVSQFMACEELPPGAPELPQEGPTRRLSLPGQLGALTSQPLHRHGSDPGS
Chain of Cytochrome P450 3A4 (Homo sapiens) (P08684 whole entry, looked up): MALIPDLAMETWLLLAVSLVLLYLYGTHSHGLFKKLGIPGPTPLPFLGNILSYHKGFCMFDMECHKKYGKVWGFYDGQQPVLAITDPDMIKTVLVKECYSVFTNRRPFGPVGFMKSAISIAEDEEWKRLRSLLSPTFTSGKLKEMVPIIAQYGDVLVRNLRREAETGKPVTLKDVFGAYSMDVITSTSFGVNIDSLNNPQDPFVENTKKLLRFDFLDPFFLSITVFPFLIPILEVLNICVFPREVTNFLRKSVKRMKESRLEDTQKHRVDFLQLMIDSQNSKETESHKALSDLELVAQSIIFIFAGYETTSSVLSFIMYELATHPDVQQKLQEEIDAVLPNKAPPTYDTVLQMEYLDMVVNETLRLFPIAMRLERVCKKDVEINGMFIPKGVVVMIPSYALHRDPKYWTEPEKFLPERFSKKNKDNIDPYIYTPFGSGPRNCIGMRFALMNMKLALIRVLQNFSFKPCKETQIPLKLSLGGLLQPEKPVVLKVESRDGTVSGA

CCO[C@H]1O[C@@H]2OC3(C)CC[C@H]4[C@H](C)CC[C@@H]([C@H]1C)[C@@]24OO3
inactive: Potency [1] | Potency [2] | Potency [4] | Potency [5] | Potency [6] | Potency [7] | Potency [8] | Potency [9] | Potency [10] | Potency [13]
active: Potency [3] 0.266 µM | Potency [11] 21.9 µM | Potency [12] 11 µM

BrCC(Br)C1CCC(Br)C(Br)C1 (configuration not stated)
active: Potency [6] 48.3 µM | Potency [11] 11.2 µM | Potency [12] 31.6 µM
inactive: Potency [1] | Potency [2] | Potency [3] | Potency [4] | Potency [5] | Potency [7] | Potency [8] | Potency [14] | Potency [9] | Potency [15]

NC(=O)C(Cl)(Cl)Cl
inactive: Potency [1] | Potency [2] | Potency [3] | Potency [4] | Potency [5] | Potency [6] | Potency [7] | Potency [9] | Potency [10] | Potency [11] | Potency [12] | Potency [13] | Potency [15]

CCCCc1c(C)nc(NCC)nc1OS(=O)(=O)N(C)C
inactive: Potency [2] | Potency [4] | Potency [7] | Potency [8] | Potency [9]
active: Potency [1] 61.1 µM | Potency [3] 61.1 µM | Potency [5] 61.1 µM | Potency [6] 9.69 µM | Potency [11] 79.6 µM | Potency [12] 31.7 µM | Potency [16] 12.6 µM | Potency [15] 12.6 µM

NCC(CC(=O)O)c1ccc(Cl)cc1 (configuration not stated)
inactive: activity change, negative = cytotoxicity [1] -0.756% [at 0.349 µM] | caspase activation [2] 1.78% [at 0.349 µM] | activity change, negative = cytotoxicity [3] 5.63% [at 0.349 µM] | caspase-3/7 activation [4] -0.192% [at 0.349 µM] | activity change, negative = cytotoxicity [5] 8.17% [at 0.349 µM] | activation [6] -6.38% [at 0.349 µM] | activity change, negative = inhibition [8] 1.42% [at 0.435 µM] | activity change, negative = inhibition [14] 5.21% [at 0.439 µM] | activity change, negative = inhibition [9] -0.275% [at 0.435 µM] | activity change, negative = inhibition [10] -6.8% [at 0.435 µM] | activity change, negative = inhibition [11] -14.5% [at 0.435 µM] | activity change, negative = inhibition [12] 1.42% [at 0.435 µM] | activity change, negative = inhibition [16] 12.7% [at 0.435 µM] | activity change, negative = inhibition [13] -9.45% [at 0.29 µM] | activity change, negative = inhibition [15] 4.59% [at 0.435 µM]

CC(C)(OO)c1ccccc1
inactive: Potency [1] | Potency [2] | Potency [3] | Potency [4] | Potency [5] | Potency [6] | Potency [7] | Potency [9] | Potency [10] | Potency [13]
active: Potency [11] 35.6 µM | Potency [12] 39.9 µM | Potency [16] 25.2 µM

COC(=O)C(Br)CBr (configuration not stated)
active: Potency [16] 35.6 µM
inactive: Potency [1] | Potency [2] | Potency [3] | Potency [4] | Potency [5] | Potency [6] | Potency [7] | Potency [9] | Potency [10] | Potency [12] | Potency [13]

ClCCCCBr
inactive: Potency [1] | Potency [2] | Potency [3] | Potency [4] | Potency [5] | Potency [6] | Potency [7] | Potency [8] | Potency [9] | Potency [10] | Potency [11] | Potency [12] | Potency [16] | Potency [13] | Potency [15]

O=C(O)C(F)(F)C(F)(F)C(F)(F)C(F)(F)C(F)(F)C(F)(F)C(F)(F)C(F)(F)C(F)(F)F
inactive: Potency [1] | Potency [2] | Potency [3] | Potency [4] | Potency [5] | Potency [6] | Potency [7] | Potency [8] | Potency [9] | Potency [10] | Potency [11] | Potency [16] | Potency [13] | Potency [15]
active: Potency [12] 2.83 µM
